Reference: PubChem BioAssay AID1159580 (chemical genetic matrix, 2015)
Values joined by “and” are separate entries in the source; they are usually repeats but may differ in a detail not shown here. Identical values can stand only once. The whole screen tested about 5,500 compounds, of which about 2,000 (36%) were called active. Not shown: some 18% with an inconclusive outcome. No stated cut-off is given here; in the data, active means normalized growth mostly below about 0.91 (no sharp cut-off); inconclusive means no clear call, values can overlap the other calls; inactive means mostly above about 0.92. This is one part of the list.

Assay: chemical genetic growth profiling, strain panel (AID 1159580);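 further: tested at 20 µM; growth read once vehicle control cultures reached saturation at 30 °C; 1 = growth at the plate median or of vehicle wells; lower values mean less growth of the strain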
Conditions: S. cerevisiae deletion strains, growth OD

Measured: normalized growth

C[C@@H]1C[C@@H]([C@H](O)CC2CC(=O)NC(=O)C2)C(=O)[C@@H](C)C1
active: locus YAL013W, strain DEP1, hits give low values 0.0595 | locus YAL021C, strain ccr4, hits give low values 0.0677 | locus YAL026C, strain drs2, hits give low values 0.0607 | locus YAL030W, strain snc1, hits give low values 0.0538 | locus YBL061C, strain skt5, hits give low values 0.0591 | locus YBR009C, strain hhf1, hits give low values 0.0595 | locus YBR021W, strain FUR4, hits give low values 0.0961 | locus YBR023C, strain chs3, hits give low values 0.0612 | locus YBR171W, strain sec66, hits give low values 0.075 | locus YBR229C, strain ROT2, hits give low values 0.031 | locus YBR231C, strain swc5, hits give low values 0.0623 | locus YBR279W, strain paf1, hits give low values 0.0578 | locus YCL011C, strain gbp2, hits give low values 0.0569 | locus YCL016C, strain dcc1, hits give low values 0.0627 | locus YCL029C, strain bik1, hits give low values 0.0585 | locus YCL069W, strain vba3, hits give low values 0.058 | locus YCR088W, strain abp1, hits give low values 0.0589 | locus YDL005C, strain med2, hits give low values 0.0714 | locus YDL035C, strain GPR1, hits give low values 0.0555 | locus YDL040C, strain nat1, hits give low values 0.0555 | locus YDL074C, strain BRE1, hits give low values 0.0968 | locus YDL101C, strain DUN1, hits give low values 0.0509 | locus YDL134C, strain PPH21, hits give low values 0.0498 | locus YDL185W, strain tfp1, hits give low values 0.0581 | locus YDL192W, strain arf1, hits give low values 0.0598 | locus YDR001C, strain nth1, hits give low values 0.0564 | locus YDR069C, strain doa4, hits give low values 0.0601 | locus YDR101C, strain arx1, hits give low values 0.0579 | locus YDR137W, strain rgp1, hits give low values 0.0878 | locus YDR150W, strain NUM1, hits give low values 0.0592 | locus YDR159W, strain sac3, hits give low values 0.0889 | locus YDR162C, strain NBP2, hits give low values 0.0524 | locus YDR195W, strain ref2 0.129 | locus YDR297W, strain sur2, hits give low values 0.0532 | locus YDR318W, strain mcm21, hits give low values 0.0664 | locus YDR334W, strain swr1, hits give low values 0.0608 | locus YDR335W, strain msn5, hits give low values 0.059 | locus YDR388W, hits give low values 0.0549 | locus YDR392W, strain spt3, hits give low values 0.0763 | locus YDR502C, strain sam2, hits give low values 0.061 | locus YEL003W, strain gim4, hits give low values 0.0527 | locus YEL037C, strain rad23, hits give low values 0.0554 | locus YEL061C, strain CIN8 (second series), hits give low values 0.0592 | locus YEL061C, strain CIN8, hits give low values 0.0496 | locus YER015W, strain faa2, hits give low values 0.0595 | locus YER016W, strain bim1, hits give low values 0.0609 | locus YER110C, hits give low values 0.0708 | locus YER111C, strain swi4, hits give low values 0.0709 | locus YER155C, strain BEM2 (second series), hits give low values 0.0899 | locus YER155C, strain BEM2, hits give low values 0.0629 | locus YER167W, strain BCK2, hits give low values 0.0564 | locus YFR010W, strain ubp6, hits give low values 0.0674 | locus YGL078C, strain dbp3, hits give low values 0.0553 | locus YGL086W, strain mad1, hits give low values 0.0574 | locus YGL167C, strain pmr1, hits give low values 0.0714 | locus YGL173C, strain kem1, hits give low values 0.0657 | locus YGL227W, strain vid30, hits give low values 0.06 | locus YGL240W, strain doc1, hits give low values 0.0796 | locus YGL248W, strain PDE1, hits give low values 0.0442 | locus YGL253W, strain hxk2, hits give low values 0.0535 | locus YGR078C, strain PAC10, hits give low values 0.0533 | locus YGR135W, strain pre9, hits give low values 0.0644 | locus YGR229C, strain SMI1, hits give low values 0.0652 | locus YGR252W, strain gcn5, hits give low values 0.175 | locus YHR013C, strain ard1, hits give low values 0.0947 | locus YHR027C, strain rpn1, hits give low values 0.0594 | locus YHR030C, strain SLT2, hits give low values 0.0489 and 0.101 | locus YHR079C, strain IRE1 (second series), hits give low values 0.0562 | locus YHR079C, strain IRE1, hits give low values 0.107 | locus YHR094C, strain hxt1, hits give low values 0.0562 | locus YHR129C, strain ARP1, hits give low values 0.0564 | locus YHR142W, strain chs7, hits give low values 0.0716 | locus YHR200W, strain rpn10, hits give low values 0.0589 | locus YIL066C, strain RNR3, hits give low values 0.0491 | locus YIL073C, strain SPO22, hits give low values 0.114 | locus YIL125W, strain kgd1, hits give low values 0.0558 | locus YIR030C, strain dcg1, hits give low values 0.0576 | locus YJL092W, strain hpr5, hits give low values 0.0581 | locus YJL095W, strain BCK1 (second series), hits give low values 0.0549 | locus YJL095W, strain BCK1, hits give low values 0.0583 and 0.105 | locus YJL115W, strain asf1, hits give low values 0.0707 | locus YJL129C, strain trk1, hits give low values 0.0813 | locus YJL134W, strain LCB3, hits give low values 0.0474 | locus YJL154C, strain vps35, hits give low values 0.0577 | locus YJL164C, strain tpk1, hits give low values 0.0602 | locus YJL166W, strain qcr8, hits give low values 0.0579 | locus YJL168C, strain set2, hits give low values 0.0578 | locus YJL187C, strain SWE1 (second series), hits give low values 0.0445 | locus YJL187C, strain SWE1, hits give low values 0.0553 | locus YJR043C, strain POL32, hits give low values 0.0691 | locus YJR066W, strain TOR1, hits give low values 0.000656
